# Screens from PubChem BioAssay.
# aSyn UTR act: Activators working through SNCA 5'UTR binding (MLPCN) | actives 7.1% (n = 300,000) | alpha-synuclein 5'UTR reporter, activators screen | activity score, % (tested at 7.5 µM), hits read low | AID 1814; in the data active means activity score below about -60%
# * hit, by the source's call. Only a sample is shown.
SMILES,aSyn UTR act
COC(=O)CSc1nc2cc(C)ccc2cc1C#N,-189*
c1ccc2c(c1)CCN(c1nc3ccccc3n3cnnc13)C2,-122*
COc1ccc(-c2csc(-c3ccccc3)n2)c(OC)c1,-202*
CCC(=O)Nc1cc(C)c(NC(=O)c2ccccc2OC)cn1,-70*
CCOC(=O)N1CCN(C(=O)CSc2nnc(-c3ccc(C(C)(C)C)cc3)o2)CC1,-73*
Cn1ccsc1=NC(=O)c1ccc(CS(C)(=O)=O)cc1,-66*
COc1ccc(NC(=O)n2ncc3c(C)cccc32)cc1,-88*
Cc1nc2ccccc2n1/N=C/c1ccc([N+](=O)[O-])o1,-172*
Nc1[nH]nc2c1NN(c1ccc(Cl)cc1Cl)N2,-140*
CCc1nc2c(c(=O)c3ccccc3n2C)c(=O)n1CCc1ccc(OC)cc1,74
Cc1ccc2oc(C(=O)NCC(c3ccco3)N(C)C)c(C)c2c1 (configuration not stated),-73*
CC(=O)NCCN=C(C)c1sc2ccccc2c1O,-71*
Cc1csc(NC(=O)/C=C/c2ccco2)n1,-168*
c1ccc2oc(SCc3cn4ccccc4n3)nc2c1,-111*
S=C(NC1CCCCC1)c1ccc2c(c1)OCO2,-65*
CC(/C=N/NC(=O)c1ccccn1)=C\c1ccco1,-75*
O=C(Nc1ccc2nn(-c3ccccc3)nc2c1)c1ccc2c(c1)OCCO2,-82*
O=C(NCc1cccs1)c1cc(-c2cccs2)on1,-169*
COc1ccc(/C=N/Nc2cc(C)nc3ccccc23)cc1,-85*
Cc1cc(N/N=C/c2ccccc2Br)nc2ccccc12,-196*
COc1ccc(N=c2sc3ccccc3n2C)cc1,-172*
Cc1ccc2c3c([nH]c2c1C)-c1nonc1CC3,-107*
COc1ccccc1C(=O)Nc1sc2c(c1C(N)=O)CCCC2,-83*
CCN(CC)C(=O)CCCSc1nnc(Nc2ccccc2F)s1,-75*
CCc1cc(C(=O)O)c(NC(=O)/C=C/c2ccc(OC)cc2)s1,-119*
SMILES,aSyn UTR act
CC(=O)Nc1ccc2nc(SCC(=O)Nc3ccc(N4CCOCC4)c(Cl)c3)sc2c1,-142*
Cc1ccc(OCC(=O)NC2CCCC2)c(C)c1,-67*
CCOC(=O)C(C)N1C(=O)S/C(=C/c2cc(C)n(-c3ccccn3)c2C)C1=O (configuration not stated),-143*
COc1ccc(-c2csc(NC3=NCCCCC3)n2)cc1,-91*
O=C(Nc1ccccc1F)Nc1ccccc1F,-239*
O=C(N/N=C/c1cccs1)c1n[nH]c2c1CCC2,68
COc1cc(/C=N/NC(=O)c2nnn(-c3nonc3N)c2C(C)C)ccc1OCc1ccc(F)cc1,-143*
Cc1cccc(NC(=O)c2cc(-c3ccc(C)s3)nc3ccccc23)n1,-93*
O=C(N/N=C/c1ccccc1F)NC1CCCCC1,-130*
COc1ccc2occ(C(=O)c3cccs3)c2c1,-242*
N#C/C(=C\Nc1ccc2c(c1)OCCO2)c1nc2ccccc2[nH]1,-65*
O=C(COc1ccc(Cl)cc1Cl)Nc1cccc(-c2ccc(N3CCOCC3)nn2)c1,-72*
C/C(CC(=O)Nc1ccc2c(c1)OCCO2)=N\NC(=O)c1ccccn1,-143*
CC(=NC1CCCCC1)C1=C(O)c2ccccc2C1=O,-121*
CN(C)CCCN(C(=O)c1ccc2c(c1)CCCC2)c1nc2c(F)cccc2s1,-157*
N#CC1=C(SCC(=O)c2ccc(Cl)cc2)NC2=C(C(=O)CCC2)C1c1ccco1 (configuration not stated),-173*
CC1(C)NC(=O)N(CCCOc2ccc3c(c2)CCC3)C1=O,-77*
Cc1ccccc1C(=O)Nc1nnc(S(=O)(=O)N(C)Cc2ccco2)s1,-72*
CCC1CCC(NC(=O)Nc2cccc(OC)c2)CC1 (configuration not stated),-193*
O=[N+]([O-])c1nn(-c2ccc3c(c2)OCCO3)n(O)c1=NC1CCCC1,-108*
O=C(CSc1nnc(SCc2ccccc2Cl)s1)N/N=C/c1c[nH]c2ccccc12,-94*
O=C(CNC(=O)c1cccs1)c1ccc(Br)cc1,-176*
Cc1cc2c(cc1C)CN(c1ccccc1)C2,-90*
C(=N\Nc1nc2ccccc2[nH]1)/c1ccc2c(c1)OCO2,-222*
O=C(N/N=C/C=C/c1ccc([N+](=O)[O-])cc1)c1cccs1,-77*
SMILES,aSyn UTR act
CCOc1ccccc1CNS(=O)(=O)c1ccc(-c2cnc(C3CC3)o2)cc1,74
CCN(CC)c1ccc(/C=C2\SC(N)=NC2=O)cc1,-114*
C/C(=N\Nc1cccc(C(F)(F)F)c1)c1ccc(O)cc1,-76*
O=C(/C=C/c1ccc2c(c1)OCO2)Nc1nc2ccc(F)cc2s1,-110*
Cc1ccc(Cl)c(N/C=C/C(=O)c2ccccc2)c1,-144*
CCOc1ccccc1/C=C/C(=O)c1ccc(Cl)cc1,-80*
O=C(NCC1CCCO1)c1c(O)c2c([nH]c1=O)CCCC2 (configuration not stated),-112*
Cc1cc(N)n(-c2nc3ccccc3s2)n1,-157*
C/C(=N\NC(=O)c1ccc(Cl)c(Cl)c1)c1ccc(Br)s1,91
CC1CN(Cc2csc(-c3ccc(Cl)cc3)n2)CC(C)O1 (configuration not stated),-105*
O=[N+]([O-])c1cc(CN2CCN(c3cccc(C(F)(F)F)c3)CC2)c2cccnc2c1O,71
CCS(=O)(=O)c1ccc2oc(Nc3ccccc3C)nc2c1,-122*
CCOc1ccc2nc(SCC(=O)NC3CC3)sc2c1,-68*
O=C(Oc1cccc(NC(=O)c2ccco2)c1)c1cccc(S(=O)(=O)N2CCCC2)c1,-72*
COc1ccc(NC(=O)Nc2ccc3c(c2)CCC3)cc1,-149*
CN(C)Cc1c(C(=O)Nc2ccccc2)[nH]c2ccccc12,-76*
CCN1/C(=C/C=C/c2oc3ccc(-c4ccccc4)cc3[n+]2CC)Oc2ccc(-c3ccccc3)cc21,140
CC(C)CCNCC(O)CON=C1c2ccccc2-c2ccccc21 (configuration not stated),86
Nc1ccc(N=Nc2ccccc2O)c(N)c1,-136*
O=C1NCCc2c1[nH]c1ccc([N+](=O)[O-])cc21,70
COc1ccc(/C=N/Nc2ccc([N+](=O)[O-])cc2)cc1O,-298*
COc1cccc(-c2csc(NC(C)=O)n2)c1,-181*
Nc1c(-c2ccccc2)n[nH]c1-c1ccccc1,-219*
COc1ccc(CC(=O)Nc2ccccc2C(=O)NCCc2ccccc2)cc1,-101*
Cc1[nH]c(=O)c(C(=O)/C=C/c2ccccc2F)c2c1CCCC2,-364*
SMILES,aSyn UTR act
O=C(Nc1ccccn1)c1ccc(S(=O)(=O)N2CCCCC2)cc1,-121*
Cc1cccc(N(C)C(=O)c2cc3cc4ccc(C)cc4nc3o2)c1,-605*
O=C(N/N=C/c1c(O)ccc2ccccc12)c1ccc(Br)o1,106
O=C(O)c1cccc(NC2=Nc3cccc4cccc2c34)c1,-114*
O=C(NN=C1C2CC3CC1CC(Cl)(C3)C2)c1ccccn1,-137*
Cc1cccc(N=C2NN=C(c3ccc4c(c3)OCCO4)CS2)c1,-140*
O=C(Nc1ccc2c(c1)CCC2)c1cc2ccccc2o1,-188*
